This is a sample that favours compounds with a hit; in the whole collection about 3.9% have one here.
TROY NFkB inh = TROY signaling inhibition; Q293 LMP1-TROYcd NF-kB luciferase reporter, 4 h; inhibition, % at 10 µM; hit rate 0.98% among 360,000; AID 1347056;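 active = compounds whose plate-normalised and pattern-corrected inhibition of the luciferase reporter signal at the single screening dose is 50% or more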
HIF-2a inh = HIF-2a inhibition. hit rate 0.72% among 360,000. AID 624352. inhibition, % at 18.8 µM. 786-0 RCC cells HIF-2a reporter, luciferase luminescence, overnight;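 active = inhibition of the luminescence signal of 40% or more relative to plate controls, in a single-dose primary screen at 18.75 µM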
aSyn UTR inh = 5' untranslated region of α-synuclein, MLPCN primary screen. alpha-synuclein 5'UTR reporter, inhibitor activity. hit rate 0.82% among 300,000. inhibition, % (tested at 7.5 µM). AID 1813; in the data active = inhibition above about 60%;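 note: H4 neuroglioblastoma cells stably carrying SNCA 5'UTR luciferase fusion; 0% = DMSO wells and 100% = positive control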
C8 TRAIL sens = caspase-8 TRAIL sensitization; NB7+C8 cells + TRAIL, ATPlite viability luminescence; hit rate 1% among 360,000; inhibition (viability loss, TRAIL sensitization), % at 10 µM; AID 624354;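 active = compounds causing at least 50% loss of cell viability in the single-dose screen, relative to plate controls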
TWEAK-Fn14 inh = TWEAK-Fn14 signaling inhibition; inhibition, % at 10 µM; hit rate 2% among 360,000; TWEAK-stimulated Fn14 reporter cells, luciferase luminescence, 8 h; in the data active = inhibition above about 50%
HSP90 inh = HSP90 refolding inhibition in rabbit reticulocyte lysate. AID 1789. hit rate 0.91% among 290,000. inhibition, % at 5.6 µM. luciferase refolding luminescence, 3 h;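 active = inhibition above the screen-wide mean plus 3 SD, computed separately per campaign, cut at about 16% in these data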;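 note: 0% = DMSO wells and 100% = 60 µM geldanamycin wells; inhibitors lower the luminescence because luciferase stays unfolded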
HSP90 confirm = HSP90 inhibition, confirmation assay. inhibition, % at 5.9 µM. rabbit reticulocyte lysate, luciferase refolding luminescence, 3 h. hit rate 64% among 2,300. shares compounds with HSP90 inh; in the data active = inhibition above about 18%;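 note: 0% = vehicle wells and 100% = reference inhibitor wells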
FLuc counter = counter-screen for HSP90 inhibitors: inhibitors of firefly luciferase | shares compounds with HSP90 inh | purified native firefly luciferase, luminescence | inhibition, % at 5.9 µM | hit rate 48% among 2,300 | AID 1847;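 active = inhibition above the mean inhibition of all tested sample wells plus 3 SD, cut at about 10% in these data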;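 note: 0% = DMSO with luciferase and 100% = wells lacking luciferase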
Target sequence (P08659 whole entry, looked up): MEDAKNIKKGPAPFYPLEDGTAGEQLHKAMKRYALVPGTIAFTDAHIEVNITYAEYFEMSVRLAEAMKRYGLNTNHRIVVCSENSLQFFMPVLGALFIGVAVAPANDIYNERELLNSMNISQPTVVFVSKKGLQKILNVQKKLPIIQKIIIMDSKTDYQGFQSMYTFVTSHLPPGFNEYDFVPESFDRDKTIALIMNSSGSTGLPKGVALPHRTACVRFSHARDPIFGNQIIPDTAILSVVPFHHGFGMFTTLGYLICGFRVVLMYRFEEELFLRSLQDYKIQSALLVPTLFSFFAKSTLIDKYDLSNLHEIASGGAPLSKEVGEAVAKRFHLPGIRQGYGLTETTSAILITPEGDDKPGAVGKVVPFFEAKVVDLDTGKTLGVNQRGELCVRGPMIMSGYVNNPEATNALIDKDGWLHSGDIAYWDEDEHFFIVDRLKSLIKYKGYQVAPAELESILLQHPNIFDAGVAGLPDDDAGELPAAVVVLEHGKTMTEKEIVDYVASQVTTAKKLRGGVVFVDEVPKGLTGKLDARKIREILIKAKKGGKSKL
* hit, by the source's call; ? = inconclusive; . = no result shown.

SMILES | TROY NFkB inh | HIF-2a inh | aSyn UTR inh | C8 TRAIL sens | TWEAK-Fn14 inh | HSP90 inh | HSP90 confirm | FLuc counter
COC(=O)c1cc(=O)nc(NN=Cc2ccco2)s1 | 0 | 8 | . | 3 | 10 | . | . | .
N/C(=N\OC(=O)c1ccc2ccccc2c1)c1ccncc1 | 1 | -256 | -49 | 4 | 42 | 5 | . | .
O=C(O)CSc1nnc(Cn2nnc3ccccc32)n1CCc1ccccc1 | 2 | 3 | 9 | -8 | 11 | 25* | -8 | -5
COC(=O)C1=C(CN2CCCc3ccccc32)NC(=O)NC1c1ccc(F)cc1 (stereo not drawn) | 64* | 63* | 79* | 14 | 85* | 46* | 15 | -10
CCOC(=O)[C@]12CCCC=C1N(Cc1ccc3c(c1)OCO3)C(=O)[C@H](CC(=O)N1CCC(c3ccccc3)CC1)C2 | 0 | 22 | . | 1 | -6 | . | . | .
Cc1ccc(N2C(=O)CC(N3CCN/C3=C3\CC/C(=C\c4ccccc4)C3=O)C2=O)cc1 (stereo not drawn) | -13 | 9 | -3 | -4 | -24 | 18* | 6 | -5
O=C(Nc1ccccn1)c1onc2c1CCCC2 | 59* | 37 | 96* | 77* | 89* | 36* | 76* | 68*
Cc1cccc(S(=O)(=O)N2C[C@@H](O)COC[C@@H]3O[C@H](CC(=O)NCCCN4CCOCC4)CC[C@H]32)c1 | . | 1 | . | -9 | . | . | . | .
O=C(Nc1ccc(C(=O)NCCCN2CCN(c3ccc(F)cc3)CC2)cc1)C1=CSCCO1 | -5 | 12 | 22 | 11 | 12 | 30* | -3 | -6
COc1ccccc1C(=O)NCCn1cc(SCC(=O)NCC2CCCO2)c2ccccc21 (stereo not drawn) | 0 | 11 | 12 | -2 | 9 | 1 | . | .
COc1ccc(NC(=O)CN2C(=O)/C(=C3\SC(=S)N(C4CCS(=O)(=O)C4)C3=O)c3ccccc32)cc1 (stereo not drawn) | 7 | 14 | -25 | 10 | 28 | 3 | . | .
CC(C)OP(=O)(c1ccc(N(C)C)cc1)C(O)c1ccc(N(C)C)cc1 (stereo not drawn) | 1 | 5 | 5 | -18 | -9 | 30* | -5 | -7
O=C(Cc1ccccc1)NNc1ccc2ccccc2c1 | 51* | -12 | -101 | -2 | 32 | 39* | 5 | -3
COc1ccc(/C=C/C(=O)Nc2ccccc2C(=O)O)cc1OC | 84* | 22 | 16 | 29 | 98* | 72* | 55* | 52*
COc1ccccc1Nc1nc(-c2sc(N)nc2C)cs1 | -21 | -134 | -11 | -23 | 1 | 31* | 2 | -16
CCCCNC1=CC(=O)C(=O)c2ccccc21 | -24 | 8 | 40 | 32 | 13 | 24* | 19* | -3
CC(C)c1ccc(C(=O)NC2=NCCS2)cc1 | -25 | -51 | -8 | 70* | 41 | 18* | 42* | 38*
O=c1[nH]c(-c2cccnc2)nc2sc(-c3ccccc3)cc12 | -41 | -155 | -119 | -4 | -11 | 5 | . | .
CCCOC(=O)Nc1ccc(N2CCCCC2)cc1 | -52 | -134 | -67 | 34 | 26 | 21* | 34* | 21*
COc1ccccc1Nc1nc(-c2sc(NC(=O)c3ccc([N+](=O)[O-])cc3)nc2C)cs1 | . | . | -15 | . | . | 72* | 23* | -5
C[C@H](CO)N1C[C@H](C)[C@H](CN(C)C(=O)NC2CCCCC2)Oc2cc(-c3cccnc3)ccc2S1(=O)=O | -1 | 2 | . | -14 | 3 | . | . | .
Cc1ccc(C(=O)NCCc2ccccc2)cc1 | 67* | 54* | 71* | 64* | 97* | 62* | 78* | 74*
O=C(NCCOc1ccccc1)c1ccc2c(c1)OCO2 | 63* | 34 | 38 | 24 | 94* | 48* | 71* | 67*
Cc1nc(NC(=O)c2ccc(OCC(C)C)cc2)sc1Cc1ccc2c(c1)OCO2 | -19 | -57 | -85 | 4 | 9 | 32* | 7 | -6
O=C1CC(=Nc2ccc([N+](=O)[O-])cc2)NN1c1c(Cl)cc(Cl)cc1Cl | 6 | -5 | . | 9 | -5 | . | . | .
SMILES | TROY NFkB inh | HIF-2a inh | aSyn UTR inh | C8 TRAIL sens | TWEAK-Fn14 inh | HSP90 inh | HSP90 confirm | FLuc counter
Cc1ccc(-c2onc3ccc(C(=O)/C=C/N(C)C)cc23)cc1 | -53 | -39 | -14 | 0 | 17 | 61* | -9 | -21
c1ccc(C(CN2CCOCC2)c2ccccc2)cc1 | 5 | 9 | -33 | 11 | 1 | 3 | . | .
Cc1ccccc1-c1cc2nc(NCCN3CCCC3)n(C)c(=O)c2s1 | -32 | -123 | . | 6 | -41 | . | . | .
COC(=O)c1ccc(COc2ccc(C(C)(C)C)cc2)o1 | -37 | 2 | -167 | 4 | -18 | 29* | 35* | -20
CC(C)(C)c1ccc(CC(=O)N2CCC2(C)C(=O)NS(=O)(=O)c2ccc(Cl)cc2)cc1 (stereo not drawn) | 13 | 5 | . | 3 | -2 | . | . | .
c1ccc(-c2cc3c(-n4cccc4)ncnc3o2)cc1 | -8 | -104 | 13 | 8 | 28 | 17* | -4 | -16
CC(=O)OCCNc1cc(SC(C)C)c2nonc2c1[N+](=O)[O-] | 9 | -2 | . | -8 | 20 | 0 | . | .
COc1cc(NC(=O)C2(C)CCCN2C)cc(OC)c1OC (stereo not drawn) | -8 | 5 | . | -1 | -9 | . | . | .
Oc1cccc(C=Nc2cccc3ccccc23)c1O | 61* | 14 | -10 | 29 | 101* | 23* | 3 | -4
Cc1cc(C(=O)Cn2nnc3ccccc3c2=O)c(C)n1-c1ccccc1F | 82* | -55 | ? | 81* | 73* | 62* | 70* | 54*
O=C(Nc1ccc2c(c1)OCCO2)c1ccc(Cl)cc1 | -40 | -142 | -44 | 59* | 25 | 19* | 25* | 15*
Cc1c(NC(=S)NC(=O)c2sc3ccccc3c2Cl)cccc1C(=O)O | 2 | -21 | -55 | 18 | 14 | 43* | 63* | 11*
CN(C(=O)CSc1nnc(-c2ccccc2)o1)c1c(N)n(Cc2ccccc2)c(=O)[nH]c1=O | -14 | 5 | 10 | -6 | 13 | 19* | -3 | -1
COc1ccccc1NC(=O)O/N=C(\N)c1ccccc1 | 6 | 0 | 12 | -18 | -16 | 17* | -1 | -13
CCCNC(=O)Nc1nc2ccccc2s1 | -34 | -251 | -118 | 0 | -2 | 21* | -2 | -22
Cc1cc(=O)n2c(nc3ccccc32)s1 | -34 | -104 | . | -5 | -25 | . | . | .
